test system: Pectobacterium parmentieri SCC3193; test: DuctApe activity index (growth/respiration on compound as sole nutrient source, blank-subtracted) (activity index (0-3)); higher = stronger utilization of the compound, active = 3 or more; details: nutrient role (plate category): carbon
Experimental: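 Biolog Phenotype Microarray plates PM1, PM2A (carbon), PM3 (nitrogen) and PM4 (phosphorus/sulfur) inoculated with P. parmentieri SCC3193 in M9-C minimal salts medium with Biolog dye A, and read in the OmniLog for 46 h. Each well was tested in triplicate and the experiment was run twice. DuctApe computed a blank-subtracted activity index (AV, 0-3) from the mean curves; growth is positive at AV >= 3 and negative at AV <= 2.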

DuctApe activity index, active:
O[C@@H]1[C@H](O)[C@H](O)CO[C@H]1O [D-Ribose] 3
OC[C@H]1O[C@H](O[C@H]2O[C@H](CO)[C@@H](O)[C@H](O)[C@H]2O)[C@H](O)[C@@H](O)[C@@H]1O [D-Trehalose] 3
OCC1(O)OC[C@@H](O)[C@@H](O)[C@H]1O (stereo partly drawn) [D-Psicose] 3
CO[C@@H]1O[C@H](CO)[C@@H](O)[C@H](O)[C@H]1O [b-Methyl-D-Glucoside] 3
O[C@@H]1[C@@H](O)[C@@H](O)CO[C@H]1O [L-Arabinose] 3
OC[C@H]1OC(O)[C@@H](O)[C@@H](O)[C@@H]1O (stereo partly drawn) [D-Mannose] 3
OC[C@@H](O)[C@@H](O)[C@H](O)[C@H](O)CO [D-Mannitol] 3
O=C(O)/C=C/C(=O)O [Fumaric acid] 3

DuctApe activity index, inactive:
OC[C@H]1O[C@H](OC[C@H]2O[C@H](O[C@H]3[C@H](O)[C@@H](O)[C@@H](O)O[C@@H]3CO)[C@H](O)[C@@H](O)[C@@H]2O[C@H]2O[C@H](CO)[C@@H](O)[C@H](O)[C@H]2O)[C@H](O)[C@@H](O)[C@@H]1O [Glycogen] 0
O=C(O)[C@@H](O)[C@H](O)C(=O)O [D-Tartaric acid] 0
CCCCCCCCCC(=O)O [Capric acid] 0
CC(=O)C(C)=O [2,3-Butanedione] 0
C[C@H](O)C(=O)O [L-Lactic acid] 2
CC(O)C(C)O (configuration not stated) [2,3-Butanediol] 0
O=CC(=O)O [Glyoxylic acid] 0
O=C(CO)[C@@H](O)[C@H](O)[C@@H](O)C(=O)O [5-Keto-D-Gluconic acid] 0
O=C(O)[C@H](O)[C@@H](O)[C@H](O)[C@H](O)CO[C@H]1O[C@H](CO)[C@H](O)[C@H](O)[C@H]1O [Melibionic acid] 0
NCCO [2-Aminoethanol] 0
O=C(O)c1ccccc1O [2-Hydroxybenzoic acid] 0
CCC(=O)O [Propionic acid] 0

same assay, conditions: nutrient role (plate category): nitrogen

DuctApe activity index, inactive:
N[C@@H]1C(O)O[C@H](CO)[C@@H](O)[C@@H]1O (stereo partly drawn) [D-Mannosamine] 2
C[C@H](N)C(=O)N[C@@H](CC(=O)O)C(=O)O 1
O=C1NC(=O)C(=O)N1 [Parabanic acid] 0
NCCCC[C@@H](N)C(=O)O [D-Lysine] 0
O=NO [Nitrite] 0
NCCN [Ethylenediamine] 0
NC(=O)C[C@@H](N)C(=O)O [D-Asparagine] 1
NC(=O)NC(N)=O [Biuret] 0
CSCC[C@H](N)C(=O)N[C@@H](C)C(=O)O 0

same assay, conditions: nutrient role (plate category): phosphate & sulphur

DuctApe activity index, inactive:
O=P(O)(O)OP(=O)(O)O [Pyrophosphate] 1
O=P(O)(O)O[C@H]1[C@H](OP(=O)(O)O)[C@@H](OP(=O)(O)O)[C@H](OP(=O)(O)O)[C@@H](OP(=O)(O)O)[C@H]1OP(=O)(O)O [Inositol Hexaphosphate] 0
NC(=O)CCCCC1CCSS1 (racemic) [DL-Lipoamide] 1
O=S(O)(O)=S [Thiosulfate] 0
O=P(O)(O)OC[C@H]1OC(O)C[C@@H](O)[C@@H]1O (stereo partly drawn) [2-Deoxy-D-Glucose 6-Phosphate] 1
NC(=O)OP(=O)(O)O [Carbamyl Phosphate] 1
O=c1ccn(C2OC(COP(=O)(O)O)C(O)C2O)c(=O)[nH]1 (configuration not stated) [Uridine 5`-Monophosphate] 2
Nc1ncnc2c1ncn2[C@@H]1O[C@H](CO)[C@@H](O)[C@H]1OP(=O)(O)O [Adenosine 2`-Monophosphate] 2

From the supplement of paper PMC6518042
